Test results: PubChem BioAssay (Tox21)
Where “and” joins values, the source holds several entries; their conditions need not be identical. Equal entries are not always repeated. Results filed as inconclusive are left out. A number with no mark means an inactive call. Calls of active or inactive are those of the source. Calls come from the whole dose curve; as a rule, active = well fitted cell-killing curve with a large enough effect in the repeat runs; inconclusive = weak or mixed curves; inactive = no such curve, though single readings can be large or run the other way.

Assay: qHTS assay to identify small molecule agonists of the peroxisome proliferator-activated receptor delta (PPARd) signaling pathway - cell viability counter screen (AID 743211); note: nearly all actives have a fitted effect of over 55% in size
Conditions: PPARd-bla HEK293H viability, CellTiter-Glo luminescence, 17 h; series mostly up to 62.6 µM; activity change, negative = cytotoxicity: at the top concentration
Source text: U.S. Tox21 Program National Center for Advancing Translational Sciences [NCATS] NIH Chemical Genomics Center [NCGC] U.S. Environmental Protection Agency [EPA] National Institutes of Environmental Health Sciences [NIEHS] National Toxicology Program [NTP] U.S. Food and Drug Administration [FDA] Tox21 Assay Overview: The peroxisome proliferator-activated receptors (PPARs) are lipid-activated transcription factors of the nuclear receptor superfamily with three distinct subtypes namely PPAR alpha, PPAR delta (PPARd) and PPAR gamma. All these subtypes heterodimerizes with Retinoid X receptor (RXR) and have different physiological functions. […] To identify the compounds that activate PPAR-delta signaling, GeneBLAzer PPAR delta UAS-bla HEK293H cell line (Invitrogen, Carlsbad, CA, USA) containing a beta-lactamase reporter gene under the control of an Upstream Activator Sequence (UAS) was used to screen the Tox21 compound library. The cytotoxicity of the Tox21 compound library against the PPARd-bla cell line was tested in parallel by measuring the cell viability using CellTiter-Glo assay (Promega, Madison, WI) in the same wells.
Tox21 Assay Protocol Summary: PPARd-bla cells were dispensed at 3000 cells/6uL/well in 1536-well black wall/clear bottom plates using a Multidrop Combi (Thermo Fisher Scientific, Waltham, MA) dispenser. After the assay plates were incubated at 37 C and 5% CO2 for 5 h, 23 nL of compounds dissolved in DMSO, positive controls or DMSO only was transferred to the assay plate by a Pintool station (Kalypsys, San Diego, CA). The assay plates were incubated at 37C for 17 h. After 1 uL of LiveBLAzerTM B/G FRET substrate was added using a Bioraptr Flying Reagent Dispenser (FRD) workstation (Beckman Coulter, Indianapolis, IN, USA), the plates were incubated at room temperature for 2 h, and fluorescence intensity was measured by an Envision plate reader (PerkinElmer, Shelton, CT). For cell viability readout that measures cytotoxicity, 3 ul/well of CellTiter-Glo reagent was added into the assay plates using a Bioraptr FRD. After 30 min incubation at room temperature, the luminescence intensity in the plates was measured using a ViewLux plate reader (PerkinElmer).
% is set by controls: 0 for no effect and ±100 for the full control effect; potency is the fitted concentration of half-maximal effect.

| Compound | activity change, negative = cytotoxicity | Potency |
| --- | --- | --- |
| CCNC(=O)NC(=O)/C(C#N)=N/OC | -6.13% | – |
| CCCCCCCCCCCC[N+](C)(C)CCOc1ccccc1 | – | 13.8 µM (active) and 11.9 µM (active) |
| CCC(C)Cl (stereo not given) | 4.94% | – |
| O=C(N[C@H]1CN2CCC1CC2)c1ccc2c(c1)OCCO2 | -1.6% | – |
| C[C@H]1O[C@H](OC2[C@@H](O)[C@@H](O)C(O)[C@H](O)[C@H]2O)[C@@H](N)C[C@@H]1N=C(N)C(=O)O (stereo not given in full) | 0.932% | – |
| CC(C)(c1ccccc1)c1cc(-n2nc3ccccc3n2)c(O)c(C(C)(C)c2ccccc2)c1 | 4.75% | – |
| CC1(C)[C@H](C(=O)O[C@H](C#N)c2cccc(Oc3ccccc3)c2)[C@@H]1C=C(Br)Br | – | inactive |
| O=C(O)c1ccc(=O)[nH]c1 | -1.67% | – |
| C1CCNCC1 | 0.575% [at 81.1 µM] | – |
| CCOC(=O)c1cncn1C(C)c1ccccc1 (stereo not given) | 6.65% | – |
| CCOP(=O)(O)C(N)=O | -0.253% | – |
| CCCCCl | -2.55% [at 81.1 µM] | – |
| CCOC(C(=O)OCCN(C)C)(c1ccccc1)c1ccccc1 | -8.14% | – |
| FC(F)OC(F)(F)C(F)Cl (stereo not given) | 5.49% | – |
| O=S(=O)(c1ccccc1)c1ccccc1 | -12.6% | – |
| C=CC(=O)NC(C)(C)CC(C)=O | -0.399% | – |
| NC(=O)CF | -21.3% | – |
| CN1C[C@H](C(=O)N[C@]2(C)O[C@@]3(O)[C@@H]4CCCN4C(=O)[C@H](Cc4ccccc4)N3C2=O)C=C2c3cccc4[nH]cc(c34)C[C@H]21 | – | inactive |
| CCCC1CCCCN1 (stereo not given) | 0.996% | – |
| CC(C)OC(=O)Cc1ccccc1 | 8.15% [at 81.1 µM] | – |

| Compound | activity change, negative = cytotoxicity | Potency |
| --- | --- | --- |
| C[C@]12CC[C@H]3[C@@H](CCC4=CC(=O)CC[C@@H]43)[C@@H]1CC[C@@H]2OC(=O)CCc1ccccc1 | 0.602% | – |
| O=C(O)C(Cl)(Cl)Br | -0.997% [at 81.1 µM] | – |
| CCC1(CC)C(=O)NC(=O)NC1=O | -1.36% | – |
| CCN(C(C)=O)c1cccc(-c2ccnc3c(C#N)cnn23)c1 | 0.31% | – |
| O=C(Cl)OCCOCCOC(=O)Cl | 0.504% | – |
| CCC[N+](CCC)(CCC)CCC | 1.61% | – |
| CCCCC1C(=O)NC(=O)N(C2CCCCC2)C1=O (stereo not given) | 2.05% | – |
| C[C@H](N)[C@H](O)c1ccc(O)c(O)c1 | -1.26% | – |
| O=C(O)CCCOc1ccc(Cl)cc1Cl | -15% | – |
| Cc1nc(N(C)C)nc(OC(=O)N(C)C)c1C | -2.85% | – |
| CC(C)(C)CC(C)(C)c1ccc(O)cc1 | – | 34.7 µM (active) |
| CCOP(=O)(SC(C)CC)N1CCSC1=O (stereo not given) | -0.0621% | – |
| CC[N+]1(C)CCCC(OC(=O)C(O)(c2ccccc2)c2ccccc2)C1 (stereo not given) | 2.64% | – |
| [Cl-].[Cl-].[Hg+2] | – | 1.73 µM (active) and 2.19 µM (active) |
| CN1CC[C@]23c4c5ccc(O)c4O[C@H]2[C@@H](O)C=C[C@H]3[C@H]1C5 | -2.06% [at 81.1 µM] | – |
| ClCc1ccccc1Cl | -0.332% [at 81.1 µM] | – |
| CC(Oc1cc(Cl)c(Cl)cc1Cl)C(=O)O (stereo not given) | 1.01% | – |
| Clc1ccc2ccccc2c1 | 0.255% [at 81.1 µM] | – |
| CCSCc1ccccc1OC(=O)NC | 0.396% | – |
| CCCCCCCCCCCCCCCl | -4.6% [at 81.1 µM] | – |
